Screening results from PubChem.
In the library only some 6.3% were active in any assay of this set; here they are far more common.
Autofluor 339 – intrinsic fluorescence of library compounds, ex339/em460 – biochemical, MLSMR library, data from DPM-DC assay, artefact control, profiling panel | hit rate 5.5% among 65,000 | AID 709 | compound autofluorescence, ex339/em460 nm, NADH buffer; active compounds read high; 1 = no-compound wells, NADH background | fluorescence fold increase at 10 µM;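 active means at 10 µM, mean starting fluorescence two-fold or more over control wells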;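 further: signal is the first read of a kinetic run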
Spn DPM-DC inh – inhibitors of Streptococcus pneumoniae diphosphomevalonate decarboxylase | purified DPM-DC, PK/LDH coupled NADH fluorescence | hit rate 0.49% among 65,000 | AID 556 | calls only at 10 µM;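 active means the 320 compounds with the highest percent inhibition in the single-dose primary screen, excluding strongly autofluorescent ones, cut at about 32% in these data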;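 further: kinetic rate of NADH fluorescence loss reporting ADP formed by the decarboxylase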
A340 absorber – compound absorbs light at 340 nm; compound absorbance at 340 nm, fold over control; fold change at 10 µM; 65,000 tested, under 10 active;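 active means at 10 µM dose, initial 340 nm absorbance at least 2 fold that of control wells; inactive means change under 2 fold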;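 further: initial absorbance extrapolated from kinetic A340 decline of NADH oxidation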
Spn PMK inh – inhibitors of Streptococcus pneumoniae phosphomevalonate kinase. purified PMK, PK/LDH-coupled NADH absorbance 340 nm. inhibition, % at 10 µM. hit rate 0.49% among 65,000. AID 539;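 active means top-ranked compounds by inhibition in the single 10 µM screen, taking a fixed number of the strongest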;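 further: 0% = full reaction with DMSO carrier and 100% = background rate without enzyme reaction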
NADH coupling – inhibitors of enzymes used to reach an NAD/NADH endpoint. coupled PK/LDH NADH assays, four targets. IC50, µM (doses to about 10 µM), for the others: at the top dose inhibition. hit rate 0.02% among 65,000. AID 774;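 active means single-dose screening hits from any of four coupled enzyme assays that gave an IC50 when retested across doses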;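 further: the DPM-DC format reads NADH fluorescence rather than 340 nm absorbance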
Spn MK inh – inhibitors of Streptococcus pneumoniae mevalonate kinase. purified MK, PK/LDH-coupled NADH absorbance 340 nm. inhibition, % at 10 µM. hit rate 0.48% among 65,000. AID 555;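 active means ranked among the strongest by inhibition in the single 10 µM screen, a fixed top-ranked set picked for dose follow-up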
An asterisk follows results filed as active; i = inactive; nt = not tested or not shown; + = active, no number.

SMILES	Autofluor 339	Spn DPM-DC inh	A340 absorber	Spn PMK inh	NADH coupling	Spn MK inh
CC1CCc2cc(F)cc3c(=O)c(C(=O)O)cn1c23 (configuration not stated)	1.03	i	1.01	2.0	6.0%	12.0
CC1(C)Cc2c(C#N)c(NCC3CCCO3)nc(-c3ccco3)c2CO1 (configuration not stated)	2.33*	nt	1.07	20.0	10.0%	0.0
CCCc1nnc(SCc2ccc(OC)cc2)n1N	1.05	i	1.05	0.0	1.0%	3.0
CCOC(=O)C1=CN(C)C=C(C(=O)OCC)C1c1ccsc1	4.85*	nt	1.03	4.0	3.0%	2.0
O=C(Nc1ccc(-c2noc(COc3ccccc3Cl)n2)cc1)c1ccco1	1.04	i	0.8	32.0*	12.0%	3.0
O=C(Nc1ccc(N2CCCCC2)cc1)c1cccnc1	1.05	+	1.06	8.0	17.0%	2.0
Nc1c(S(=O)(=O)c2cccs2)c2nc3ccccc3nc2n1Cc1cccs1	3.93*	nt	1.05	12.0	8.0%	4.0
CCOc1cc2nc(-c3ccc(OC)c(OC)c3)nc(N3CCOCC3)c2cc1OC	1.47	i	1.09	6.0	15.0%	10.0
CCN(CC)CCOC(=O)c1cccc(Br)c1	1.06	i	1	1.0	1.0%	nt
Cn1c(=O)c2[nH]c(Nc3ccccc3)nc2n(C)c1=O	1.1	i	1.05	0.0	1.0%	2.0
Cc1cccc(-n2ncc3c(NCCc4ccc(S(N)(=O)=O)cc4)ncnc32)c1	1.11	i	1.09	5.0	3.0%	3.0
CCOC(=O)c1[nH]c2ccc(OC)cc2c1NC(=O)CN1CCC2(CC1)OCCO2	3.85*	nt	1.06	5.0	7.0%	9.0
Cn1cccc1Cc1nnc(SCC(=O)NCc2ccc(F)cc2)n1-c1ccc(F)cc1	1.1	i	1.01	17.0	10.0%	+
CCOC(=O)c1cccc(NC(=O)c2cnccn2)c1	1.03	i	1.01	10.0	7.0%	10.0
CCOC(=O)c1c(C)n(C)c2ccc(OC)c(NS(=O)(=O)c3ccc(Cl)s3)c12	1.14	i	1.06	78.0*	27.0%	3.0
COc1ccc2oc(-c3ccccc3)c(C(N)=O)c2c1	2.08*	nt	1.07	0.0	2.0%	4.0
COc1ccc(C(=O)Nc2ccccc2C(=O)NC(C(=O)NCc2ccco2)C(C)C)cc1 (configuration not stated)	1.7	i	1.04	28.0*	16.0%	10.0
CN(C)C(=O)COc1ccc2cc(-c3ccccc3)c(=O)oc2c1	2.95*	nt	1.1	7.0	4.0%	7.0
COCc1cc(=O)n2[nH]c(-c3ccccc3)cc2n1	2.13*	nt	1.07	2.0	3.0%	3.0
O=C(CSc1nnc(NC(=O)CN2CCOCC2)s1)Nc1ccccc1	1.14	i	0.98	16.0	5.0%	0.0
CN1CCN(C(=O)C2CC(c3c(F)cccc3Cl)=NO2)CC1 (configuration not stated)	1.07	i	1.03	6.0	5.0%	10.0
CCC(=O)Nc1nonc1-c1nc2ccccc2n1Cc1ccc(Cl)c(Cl)c1	2.22*	i	1.04	20.0	11.0%	3.0
CCCNC(=O)c1c(C)cc(=O)oc1C	2.06*	i	1.22	16.0	12.0%	0.0
COc1nc(-c2ccccc2)ccc1-c1noc(COc2ccccc2)n1	2.12*	nt	1.09	0.0	9.0%	17.0
COc1ccc2nc(NC(=O)c3ccc(-n4nc(C)cc4C)cc3)sc2c1	5.11*	nt	1.03	18.0	11.0%	4.0
SMILES	Autofluor 339	Spn DPM-DC inh	A340 absorber	Spn PMK inh	NADH coupling	Spn MK inh
Cn1c(N)c(S(=O)(=O)c2ccc(Br)cc2)c2nc3ccccc3nc21	3.81*	nt	1.11	7.0	5.0%	2.0
CC(=O)Nc1nc2ccc(-c3nc4ccccc4o3)cc2s1	2.23*	nt	1.12	9.0	5.0%	0.0
CCC1CCCCN1c1nc2c(c(=O)n(C)c(=O)n2C)n1CCSc1nc2ccccc2o1 (configuration not stated)	1.05	i	1.05	6.0	6.0%	12.0
O=c1cc(-c2ccc3c(c2)OCO3)oc2ccccc12	3.65*	nt	1.18	8.0	4.0%	0.0
CC(C)C(=O)Nc1ccc(-c2nc3cccnc3o2)cc1	2.45*	nt	1.15	12.0	4.0%	7.0
CCOc1ccc(CC(=O)Nc2c(C(N)=O)oc3ccccc23)cc1OCC	1.08	i	0.98	12.0	8.0%	6.0
COCCNC(=O)C(C#N)c1nc2ccccc2nc1N1CCCCCC1 (configuration not stated)	2.49*	+	1.07	10.0	20.0%	5.0
CCOC(=O)N1CCN(C(=O)c2cnn3c(C(F)F)cc(-c4ccc(C)cc4)nc23)CC1	2.93*	i	1.11	2.0	11.0%	0.0
CC1(C)Cc2c(sc3nc(SCC(=O)O)[nH]c(=O)c23)CO1	1.17	i	1.1	0.0	6.0%	13.0
CCOC(=O)C1CCN(S(=O)(=O)c2c(C)n(C)c(=O)n(C)c2=O)CC1	1.06	i	1.04	1.0	2.0%	4.0
O=C(c1ccco1)N1CCN(C2CCCC2)CC1	1.14	i	1.08	6.0	19.0%	50.0*
Cc1ccccc1-c1nnc(-c2ccc(Br)cc2)o1	1.13	i	1.01	7.0	4.0%	5.0
O=C(Nc1ccccc1)N1CCC(c2nc(-c3ccc(S(=O)(=O)N4CCOCC4)cc3)no2)CC1	1.1	i	1.03	15.0	6.0%	3.0
COC(=O)C(C)Sc1nnc(Cc2cc(=O)[nH]c(=O)[nH]2)n1-c1ccc(OC)cc1 (configuration not stated)	1.08	i	1.05	4.0	4.0%	9.0
COC(=O)C1=CN(CCCN2CCCC2=O)C=C(C(=O)OC)C1c1ccccc1C(F)(F)F	2.2*	nt	1.04	7.0	7.0%	7.0
COCCCNC(=O)CCCn1c(=O)[nH]c2ccccc2c1=O	1.11	i	0.99	13.0	5.0%	2.0
CN(CCc1ccccn1)S(=O)(=O)c1ccccc1F	1.04	i	1.05	0.0	5.0%	16.0
O=C(NCc1ccco1)c1c[nH]c2ccc(S(=O)(=O)N3CCOCC3)cc2c1=O	2.11*	nt	1.08	15.0	8.0%	0.0
COc1ccc(CNC(=O)c2cc3c(=O)n4ccccc4nc3n(Cc3ccco3)c2=N)cc1	1.33	i	0.99	5.0	2.0%	1.0
CCc1ccccc1N(CC(=O)NCc1ccco1)C(=O)c1snc(C(N)=O)c1N	3.27*	nt	1.11	5.0	6.0%	6.0
CCCCNC1=C(Br)C(=O)CC(C)(C)C1	1.08	i	1.02	6.0	2.0%	0.0
O=C(NCc1ccc(F)cc1)c1cnc2sccn2c1=O	2.15*	nt	1.12	2.0	5.0%	8.0
CN(C(=O)c1cc2nc(-c3ccco3)cc(C(F)(F)F)n2n1)C1CCCCC1	2.18*	nt	1.1	4.0	5.0%	6.0
Cn1nnnc1Sc1ncnc2scc(-c3ccc(F)cc3)c12	1.12	i	0.96	29.0*	11.0%	5.0
Cc1ccc(C)c(CN2CCCNC2=O)c1	1.06	i	0.98	15.0	5.0%	0.0
CN(Cc1c(F)cccc1Cl)c1ccc(S(=O)(=O)N2CCOCC2)cn1	2.57*	i	1	10.0	8.0%	0.0
CCN(CC)C(=O)N1CCC(NC(=O)c2ccccc2)CC1	1.05	i	0.96	13.0	6.0%	6.0
